We go through 22 compounds from PubChem BioAssay (Tox21).

Values joined by “and” are separate entries in the source; they are usually repeats but may differ in a detail not shown here. Equal entries are not always repeated. Inconclusive results are not listed. A structure can be active in one record and inactive in another. Active and inactive are the calls of the source. The call rests on the fitted dose curve; in most records, active means well fitted curve in the direction sought with a large enough effect in the repeat runs; inconclusive means weak or mixed curves; inactive means no such curve, though single readings can be large; an effect the other way counts as inactive or inconclusive.

A short description of test [1]: Caspase-3/7 induction in CHO-K1 cells by small molecules, qHTS cell viability counter screen (AID 1346979). Further: nearly all actives have a fitted effect of over 35% in size. The gist of the method: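 Following a 5hr settling period, CHO-K1 cells at 1,500 per well received DMSO-dissolved compounds. Cell viability was quantified 16hr later by CellTiter-Fluor fluorescence, measured after 1hr with reagent at 37C.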
Test [2] is described as follows: Caspase-3/7 induction in CHO-K1 cells by small molecules, qHTS assay (AID 1346980). Further: nearly all actives have a fitted effect of over 15% in size. The gist of the method: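 Wild-type cells were seeded at 1,500 per well and settled 5 hr at 37 C, 5% CO2, then exposed to DMSO-dissolved compounds for 17 hr. Caspase-Glo 3/7 reagent was added, and luminescence was read after 30min at room temperature.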
Test [3] can be described thus: Caspase-3/7 induction in HepG2 cells by small molecules, qHTS cell viability counter screen (AID 1346981). Further: nearly all actives have a fitted effect of over 30% in size. On activity change, negative = cytotoxicity: series mostly up to about 92 µM. An outline of the steps: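 Steps: seed 2,000 HepG2 cells per well; incubate 5 hr at 37 C; pin-add compounds in DMSO; incubate 16 hr; add CellTiter-Fluor; after 1 hr at 37 C and 5% CO2, read fluorescence.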
A general note: Quantitative high-throughput screening tests each substance at several concentrations.

In test [4] the target is Nuclear receptor subfamily 1 group I member 2 (Homo sapiens) (UniProt O75469). Put plainly: Human pregnane X receptor (PXR) small molecule agonists, qHTS assay (AID 1346982). Further: nearly all actives have a fitted effect of over 35% in size. The gist of the method: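 Agonist mode qHTS: PXR-Luc HepG2 cells plated 5 hr before DMSO-dissolved compounds were pinned in, cultured 24 hr at 37 C, 5% CO2; ONE-Glo luminescence readout.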
The target in test [5] is Cytochrome P450 2D6 (Homo sapiens) (UniProt P10635). Put plainly: Cytochrome P450 Family 2 Subfamily D Member 6 (CYP2D6) small molecule antagonists: luciferase reporter qHTS assay (AID 1671196). Further: nearly all actives have a fitted effect of over 50% in size. On activity change, negative = inhibition: series mostly up to about 120 µM. An outline of the steps:
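P450-Glo format: CYP2D6 converts a proluciferin substrate to luciferin in an NADPH-driven reaction lasting 1 h at room temperature. Light output, proportional to CYP2D6 activity, reflects interference by test chemicals.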
On the technique in general: A reporter such as luciferase makes a cellular process visible.

The target in test [6] is Cytochrome P450 2C19 (Homo sapiens) (UniProt P33261). Put plainly: Cytochrome P450 Family 2 Subfamily C Member 19 (CYP2C19) small molecule antagonists: luciferase reporter qHTS assay (AID 1671197). Further: nearly all actives have a fitted effect of over 65% in size. On activity change, negative = inhibition: series mostly up to about 120 µM. An outline of the steps: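 Relative luminescence units recorded 20 min after the detection reagent stopped a 1 h, 37C CYP2C19 reaction on proluciferin substrate, which was started by NADPH regeneration following 10 min room-temperature compound preincubation; ketoconazole positive control.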

Test [7] has as its target Cytochrome P450 2C9 (Homo sapiens) (UniProt P11712). Nature of the test: Cytochrome P450 Family 2 Subfamily C Member 9 (CYP2C9) small molecule antagonists: luciferase reporter qHTS assay (AID 1671198). Further: nearly all actives have a fitted effect of over 50% in size. On activity change, negative = inhibition: series mostly up to about 120 µM. The gist of the method:
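CYP2C9 activity was measured with a P450-Glo proluciferin substrate. Enzyme–substrate mix was held with compound for 10 min at room temperature, then NADPH regeneration solution was added for 1 h at 37C. Luciferin product was read as luminescence.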

The target of test [8] is Cytochrome P450 1A2 (Homo sapiens) (UniProt P05177). Put plainly: Cytochrome P450 Family 1 Subfamily A Member 2 (CYP1A2) small molecule antagonists: luciferase reporter qHTS assay (AID 1671199). Further: nearly all actives have a fitted effect of over 50% in size. On activity change, negative = inhibition: series mostly up to about 120 µM. An outline of the steps:
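Inhibition of CYP1A2 conversion of proluciferin to luciferin, detected by luminescence. Reaction run 1 h at room temperature with NADPH regeneration after brief compound preincubation.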

In test [9] the target is Voltage-gated inwardly rectifying potassium channel KCNH2 (Homo sapiens) (UniProt Q12809). Nature of the test: Human Ether-a-go-go-Related Gene (hERG) channel small molecule antagonists: fluorescence cell-based qHTS assay (AID 1671200). Further: nearly all actives have a fitted effect of over 50% in size.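 On activity change, negative = inhibition: hERG-expressing U2OS cells given a thallium stimulus after FluxOR II dye loading; series mostly up to about 77 µM.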 An outline of the steps:
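In this thallium-flux screen, overnight-cultured U2OS cells bearing the channel are dye-loaded in darkness for an hour, rested 10 min at room temperature, and then monitored kinetically at 480/540 nm for two minutes post-stimulus.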
On the technique in general: The hERG channel carries a current that helps repolarise heart muscle cells.

The target in test [10] is Cytochrome P450 3A4 (Homo sapiens) (UniProt P08684). Nature of the test: Cytochrome P450 Family 3 Subfamily A Member 4 (CYP3A4) small molecule antagonists: luciferase reporter qHTS assay (AID 1671201). Further: nearly all actives have a fitted effect of over 50% in size. On activity change, negative = inhibition: series mostly up to about 120 µM. An outline of the steps:
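CYP3A4 activity was followed with a P450-Glo proluciferin substrate. Test compounds in DMSO were preincubated 10 min; NADPH regeneration then ran 1 h, and light output was read 20 min after detection reagent.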
On the % scale 0 is the no-effect control and ±100 the full control effect; potency means the concentration at half of the fitted maximal effect.

Chain of Cytochrome P450 2D6 (Homo sapiens) (P10635 whole entry, looked up): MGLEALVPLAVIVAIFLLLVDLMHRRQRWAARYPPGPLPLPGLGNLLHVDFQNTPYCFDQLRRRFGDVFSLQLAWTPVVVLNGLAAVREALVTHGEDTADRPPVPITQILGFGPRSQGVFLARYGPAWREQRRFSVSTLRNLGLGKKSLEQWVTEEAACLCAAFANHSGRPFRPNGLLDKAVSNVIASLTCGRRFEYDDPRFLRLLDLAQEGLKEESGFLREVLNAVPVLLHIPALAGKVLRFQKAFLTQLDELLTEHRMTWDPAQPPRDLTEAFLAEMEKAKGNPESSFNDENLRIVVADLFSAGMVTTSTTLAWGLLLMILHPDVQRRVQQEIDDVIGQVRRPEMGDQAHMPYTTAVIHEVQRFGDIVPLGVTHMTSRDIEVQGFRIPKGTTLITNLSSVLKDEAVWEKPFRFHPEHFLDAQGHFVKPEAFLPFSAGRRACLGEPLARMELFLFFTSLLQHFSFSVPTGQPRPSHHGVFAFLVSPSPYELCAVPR
Chain of Voltage-gated inwardly rectifying potassium channel KCNH2 (Homo sapiens) (Q12809 whole entry, looked up): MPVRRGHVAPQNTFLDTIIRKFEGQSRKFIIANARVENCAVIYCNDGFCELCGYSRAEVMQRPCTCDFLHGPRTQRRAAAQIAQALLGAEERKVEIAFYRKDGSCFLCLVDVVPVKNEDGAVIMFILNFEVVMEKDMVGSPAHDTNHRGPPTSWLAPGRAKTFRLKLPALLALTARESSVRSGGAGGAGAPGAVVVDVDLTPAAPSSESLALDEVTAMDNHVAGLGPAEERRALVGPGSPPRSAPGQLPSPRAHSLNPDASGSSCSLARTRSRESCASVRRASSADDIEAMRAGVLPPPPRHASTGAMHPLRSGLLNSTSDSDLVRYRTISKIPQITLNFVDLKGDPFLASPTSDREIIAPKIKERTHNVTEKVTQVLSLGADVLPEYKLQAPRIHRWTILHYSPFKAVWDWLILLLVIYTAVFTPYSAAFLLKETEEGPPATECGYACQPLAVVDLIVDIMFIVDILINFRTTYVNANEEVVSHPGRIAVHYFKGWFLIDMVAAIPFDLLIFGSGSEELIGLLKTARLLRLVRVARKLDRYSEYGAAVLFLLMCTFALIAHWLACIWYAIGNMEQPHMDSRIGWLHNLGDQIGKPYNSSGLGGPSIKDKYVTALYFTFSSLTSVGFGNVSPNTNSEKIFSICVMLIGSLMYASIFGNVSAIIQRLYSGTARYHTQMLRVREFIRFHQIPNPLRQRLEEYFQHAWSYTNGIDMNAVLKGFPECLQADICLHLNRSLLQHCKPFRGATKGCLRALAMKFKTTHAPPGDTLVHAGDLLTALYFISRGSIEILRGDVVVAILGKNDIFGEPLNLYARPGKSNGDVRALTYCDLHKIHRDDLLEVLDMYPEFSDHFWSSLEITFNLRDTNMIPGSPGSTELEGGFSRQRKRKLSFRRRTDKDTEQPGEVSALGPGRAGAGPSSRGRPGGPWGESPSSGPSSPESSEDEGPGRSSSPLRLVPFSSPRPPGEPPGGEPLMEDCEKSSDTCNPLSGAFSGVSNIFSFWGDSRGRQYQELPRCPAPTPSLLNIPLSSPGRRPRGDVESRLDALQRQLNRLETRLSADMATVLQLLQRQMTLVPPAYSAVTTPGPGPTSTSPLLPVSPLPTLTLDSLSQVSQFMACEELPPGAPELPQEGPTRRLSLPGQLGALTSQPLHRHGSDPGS
Chain of Cytochrome P450 1A2 (Homo sapiens) (P05177 whole entry, looked up): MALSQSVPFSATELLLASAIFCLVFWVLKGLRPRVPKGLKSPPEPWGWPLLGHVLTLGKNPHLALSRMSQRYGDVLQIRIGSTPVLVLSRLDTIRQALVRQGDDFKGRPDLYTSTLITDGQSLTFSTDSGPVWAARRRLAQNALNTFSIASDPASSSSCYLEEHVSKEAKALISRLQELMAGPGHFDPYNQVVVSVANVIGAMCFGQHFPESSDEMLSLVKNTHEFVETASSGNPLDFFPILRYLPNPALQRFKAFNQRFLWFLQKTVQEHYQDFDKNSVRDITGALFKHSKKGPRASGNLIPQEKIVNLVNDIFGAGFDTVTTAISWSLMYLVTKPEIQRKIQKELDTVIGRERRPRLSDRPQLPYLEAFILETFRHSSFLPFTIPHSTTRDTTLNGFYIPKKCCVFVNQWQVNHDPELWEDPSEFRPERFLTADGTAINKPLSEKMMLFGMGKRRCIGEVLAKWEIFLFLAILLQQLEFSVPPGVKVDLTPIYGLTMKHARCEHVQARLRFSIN
Chain of Cytochrome P450 3A4 (Homo sapiens) (P08684 whole entry, looked up): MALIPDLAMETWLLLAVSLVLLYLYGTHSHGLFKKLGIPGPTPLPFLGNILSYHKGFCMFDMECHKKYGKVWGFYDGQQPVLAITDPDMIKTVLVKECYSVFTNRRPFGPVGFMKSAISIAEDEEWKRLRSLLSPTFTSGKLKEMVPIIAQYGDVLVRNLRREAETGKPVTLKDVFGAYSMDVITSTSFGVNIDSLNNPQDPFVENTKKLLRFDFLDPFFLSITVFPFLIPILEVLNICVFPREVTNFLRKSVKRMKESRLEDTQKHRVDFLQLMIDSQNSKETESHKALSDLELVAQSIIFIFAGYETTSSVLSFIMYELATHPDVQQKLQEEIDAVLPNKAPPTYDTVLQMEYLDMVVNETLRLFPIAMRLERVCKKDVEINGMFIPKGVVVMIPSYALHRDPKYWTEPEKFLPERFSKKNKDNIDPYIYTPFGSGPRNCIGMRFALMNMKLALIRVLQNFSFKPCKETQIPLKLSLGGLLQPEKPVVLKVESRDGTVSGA
Chain of Cytochrome P450 2C9 (Homo sapiens) (P11712 whole entry, looked up): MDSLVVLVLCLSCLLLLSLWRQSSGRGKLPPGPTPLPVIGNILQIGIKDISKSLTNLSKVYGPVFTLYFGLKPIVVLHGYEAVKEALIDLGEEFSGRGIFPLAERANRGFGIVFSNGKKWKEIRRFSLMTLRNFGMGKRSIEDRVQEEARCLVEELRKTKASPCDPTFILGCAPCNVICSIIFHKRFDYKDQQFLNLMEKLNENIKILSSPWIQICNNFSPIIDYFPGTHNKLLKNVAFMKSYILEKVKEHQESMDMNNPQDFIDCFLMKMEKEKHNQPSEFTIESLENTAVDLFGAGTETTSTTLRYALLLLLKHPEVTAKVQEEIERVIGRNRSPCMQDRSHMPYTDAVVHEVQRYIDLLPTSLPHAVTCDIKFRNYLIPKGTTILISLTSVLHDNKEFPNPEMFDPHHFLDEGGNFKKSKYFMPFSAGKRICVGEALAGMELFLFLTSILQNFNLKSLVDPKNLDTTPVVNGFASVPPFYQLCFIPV
Chain of Cytochrome P450 2C19 (Homo sapiens) (P33261 whole entry, looked up): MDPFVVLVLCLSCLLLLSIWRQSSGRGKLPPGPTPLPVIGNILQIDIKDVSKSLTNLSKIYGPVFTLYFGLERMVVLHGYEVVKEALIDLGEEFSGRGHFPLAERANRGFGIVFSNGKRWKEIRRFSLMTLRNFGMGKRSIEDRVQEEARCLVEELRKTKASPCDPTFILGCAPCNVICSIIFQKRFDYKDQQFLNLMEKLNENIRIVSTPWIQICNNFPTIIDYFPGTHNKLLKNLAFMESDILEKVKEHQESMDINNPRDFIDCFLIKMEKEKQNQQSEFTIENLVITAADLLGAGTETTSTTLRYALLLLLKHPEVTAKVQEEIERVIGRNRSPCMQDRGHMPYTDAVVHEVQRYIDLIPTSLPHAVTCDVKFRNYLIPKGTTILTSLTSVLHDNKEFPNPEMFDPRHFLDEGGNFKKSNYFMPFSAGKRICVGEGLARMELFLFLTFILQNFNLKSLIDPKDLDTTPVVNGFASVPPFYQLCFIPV
Chain of Nuclear receptor subfamily 1 group I member 2 (Homo sapiens) (O75469 whole entry, looked up): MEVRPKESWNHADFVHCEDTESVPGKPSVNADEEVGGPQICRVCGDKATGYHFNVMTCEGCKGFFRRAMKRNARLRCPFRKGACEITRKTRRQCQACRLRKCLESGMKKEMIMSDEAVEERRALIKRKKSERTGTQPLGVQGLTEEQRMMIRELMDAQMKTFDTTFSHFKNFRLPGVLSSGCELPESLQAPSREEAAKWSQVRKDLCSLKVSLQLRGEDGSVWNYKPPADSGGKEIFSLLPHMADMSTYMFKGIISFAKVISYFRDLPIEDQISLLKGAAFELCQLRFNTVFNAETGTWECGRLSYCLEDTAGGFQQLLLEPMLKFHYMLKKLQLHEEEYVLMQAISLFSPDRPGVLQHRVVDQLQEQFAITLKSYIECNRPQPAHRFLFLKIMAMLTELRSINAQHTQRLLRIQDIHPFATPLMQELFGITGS

Regarding `CS(C)(=O)=O`, the Potency entry in [1], in test [2], in test [3], in test [4], in test [5] and in test [6] was “inactive” each time. For the same compound, the Potency entry in [7], in test [8], in [9] and in test [10] was “inactive” each time.
For the compound `CCN=C1C=CC(=C(c2ccc(N(CC)CC)cc2)c2ccc(N(CC)CC)cc2)c2ccccc21`, the Potency is 0.963 µM (active) in test [1]; 8.58 µM (active) in test [3]; 0.0242 µM (active) in test [4]; 12.6 µM (active) in [5]; 17.7 µM (active) in [6]; 15.8 µM (active) in [7]. The Potency is 25 µM (active) in [8], 0.345 µM (active) in test [9] and 8.88 µM (active) in test [10]. The Potency result in test [2] is “inactive”.
As for `C/C=C/c1ccc(OC)c(OC)c1`, the Potency result in test [1], in test [2], in test [3], in test [4], in test [5] and in test [9] was “inactive” each time. Besides, the Potency in test [6] is 71 µM (active); in test [7], 35.6 µM (active); in [8], 25.2 µM (active); in test [10] it was 20 µM (active).
On to `O=c1cccc[nH]1`, for which the Potency entry in test [1], in [2], in test [3], in [4], in test [5] and in test [6] was “inactive” each time. Also, the Potency entry in [7], in [8], in test [9] and in test [10] was “inactive” throughout.
As to `CCN=c1cc2oc3cc(NCC)c(C)cc3c(-c3ccccc3C(=O)OCC)c-2cc1C`, the Potency in test [1] is 965 nM (active) and 611 nM (active); in [2] it was 43.1 µM (active) and 48.6 µM (active); in test [3], 2.72 µM (active) and 7.7 µM (active); in [4] it was 2.42 µM (active) and 1.72 µM (active); in [5], 17.8 µM (active) and 20 µM (active); in [6] it was 7.94 µM (active) and 10 µM (active). Also, the Potency in test [7] was 7.94 µM (active) and 12.6 µM (active); in test [9], 2.45 µM (active) and 2.19 µM (active); in [10] it was 999 nM (active) and 2 µM (active). For the same compound, the Potency result in test [8] is “inactive”.
Consider `CCCC(O)C(O)CO` (stereo not given), for which the Potency result in test [1], in [2], in test [3], in [4], in [5] and in [6] was “inactive” in each case. For the same compound, the Potency result in test [7], in [8], in test [9] and in [10] was “inactive” each time.
`CCCCCCCCCCCC(=O)N(CC)CC`: the Potency entry in test [1], in test [2], in test [3], in test [5], in [6] and in test [9] was “inactive” throughout. Besides, the figures for the Potency in test [4] and in test [7] were 21.7 µM (active) and 50.2 µM (active), respectively.
In the case of `CCCCCCCCCCCCCc1ccccc1`, the Potency entry in test [1], in test [2], in test [3], in [4], in [5] and in test [6] was “inactive” each time. Besides, the Potency entry in test [7], in [8] and in [10] was “inactive” throughout.
Turning to `Cc1cccc(N(C)C)c1`, the Potency entry in test [1], in test [2], in test [3], in [4], in test [5] and in test [7] was “inactive” each time. The Potency entry in test [8], in [9] and in [10] was “inactive” throughout.
As to `CC1(C)COCN1`, the Potency result in test [1], in test [2], in test [3], in test [4], in [5] and in test [6] was “inactive” in each case. Also, the Potency result in test [7], in test [9] and in test [10] was “inactive” each time.
With `CC(=O)Nc1ccc(O)cc1`, the Potency entry in test [1], in test [2], in test [3], in test [4], in test [6] and in [7] was “inactive” in each case. Further, the Potency result in test [9] is “inactive”. Besides, the Potency in test [5] is 32.9 µM (active) and inactive.
`C=C/C=C/C=C/CCCCC`: the activity change, negative = cytotoxicity is -1.73% [at 19 µM] (inactive) in test [1] and -1.07% [at 19 µM] (inactive) in test [3]. Also, the caspase-3/7 activation in test [2] is 0.387% [at 19 µM] (inactive). The activation in [4] is 9.15% [at 19 µM] (inactive). In addition, the activity change, negative = inhibition was -25.6% [at 23.6 µM] (inactive) in test [5], -9.41% [at 23.6 µM] (inactive) in [8] and -12.1% [at 15.8 µM] (inactive) in test [9]. Moreover, the Potency in [7] and in test [10] was 16.9 µM (active) each time.
`CCN1CCN(c2cc(-c3ccc(F)cc3)c3c(n2)CCCCCC3)CC1`: the values for the activity change, negative = cytotoxicity in test [1] and in test [3] were 0.368% [at 19 µM] (inactive) and -1.31% [at 19 µM] (inactive), respectively. For the same compound, the caspase-3/7 activation in test [2] was 1.46% [at 19 µM] (inactive). Further, in test [4], the activation was -23.7% [at 19 µM] (inactive). The Potency in [5] is 6.74 µM (active); in test [9], 4.65 µM (active). In addition, the activity change, negative = inhibition was -2.56% [at 23.6 µM] (inactive) in test [6] and -5.46% [at 23.6 µM] (inactive) in test [7].
With `CC(C)=CCCC(C)O` (stereo not given), the Potency result in test [1], in test [2], in test [3], in test [4], in test [5] and in test [6] was “inactive” in each case. Also, the Potency entry in test [7], in test [8], in test [9] and in test [10] was “inactive” each time.
As to `C=CC/C=C/C/C=C/C/C=C/C`, the Potency entry in [1], in test [2], in [3], in test [4], in [5] and in [6] was “inactive” throughout. In addition, the Potency entry in [7] and in test [9] was “inactive” each time.
Regarding `C=CC(=C)CCC=C(C)C`, the Potency entry in [1], in test [2], in test [3], in test [4], in test [5] and in test [8] was “inactive” each time. Further, in [9], the Potency entry was “inactive”.
With `C=CC(=C)CC/C=C(\C)CCC=C(C)C`, the activity change, negative = cytotoxicity in test [1] is -0.798% [at 19 µM] (inactive); in [3] it was -2.86% [at 19 µM] (inactive). Further, in test [2], the caspase-3/7 activation is 0.541% [at 19 µM] (inactive). In addition, in [4], the activation is 8.17% [at 19 µM] (inactive). The activity change, negative = inhibition in test [5] is -7.39% [at 23.6 µM] (inactive); in test [9], -2.72% [at 15.8 µM] (inactive). The Potency was 15.1 µM (active) in test [8] and 16.9 µM (active) in test [10].
With `CC(O)C#CC(C)O` (stereo not given), the figures for the Potency in test [1], in [4] and in test [5] were 27 µM (active), 24.1 µM (active) and 35.2 µM (active), respectively. In addition, the Potency result in [2], in [3], in [7], in test [9] and in test [10] was “inactive” each time.
For the compound `CCc1ccc(C)nc1`, the Potency entry in [1], in [2], in [3], in test [4], in [5] and in test [6] was “inactive” each time. Moreover, the Potency result in [7], in test [8], in [9] and in test [10] was “inactive” in each case.
For the compound `CCCCCCCCCCCCCOP(=O)(O)O`, the Potency result in test [1], in test [2], in [3], in [4], in test [5] and in [9] was “inactive” in each case. Besides, the Potency result in test [10] is “inactive”. For the same compound, in test [6], the Potency is 79.6 µM (active).
For `C#CC(O)CCC` (stereo not given), the Potency entry in test [1], in test [2], in [3], in [4], in test [5] and in test [6] was “inactive” throughout. Moreover, the Potency result in test [7], in [9] and in [10] was “inactive” in each case.
`CCCCCCCCCCCCCC[n+]1ccccc1`: the Potency in test [1] is 27.3 µM (active); in test [3], 27.3 µM (active); in test [4] it was 8.63 µM (active); in test [5], 1.78 µM (active); in [8], 71 µM (active); in test [9] it was 5.49 µM (active). In test [2], the Potency result was “inactive”.
